# From the supplement of paper PMC4022240
# ± gives the standard deviation.
# B1: H3 11-23 T G G Kme A P Rcit K Q L A T K (peptide)
# chain: TGGKAPRKQLATK
# B2: H3 11-23 T G G Kme A P Rme2s K Q L A T K (peptide)
# chain: TGGKAPRKQLATK
# B3: H3 11-23 T G G Kme A P R Kme2 Q L A T K (peptide)
# chain: TGGKAPRKQLATK
# B4: H3 11-23 T G G Kac A P R Kme3 Q L A T K (peptide)
# chain: TGGKAPRKQLATK
# B5: H3 11-23 T G G Kac A P Rcit K Q L A T K (peptide)
# chain: TGGKAPRKQLATK
# B6: H3 11-23 T G G Kme A P R K Q L A T K (peptide)
# chain: TGGKAPRKQLATK
# B7: H3 11-23 T G G Kac A P Rme2s K Q L A T K (peptide)
# chain: TGGKAPRKQLATK
# B8: H3 11-23 T G G Kac A P R K Q L A T K (peptide)
# chain: TGGKAPRKQLATK
# B9: H3 11-23 T G G Kac A P Rme2a K Q L A T K (peptide)
# chain: TGGKAPRKQLATK
# B10: H3 11-23 T G G Kme A P Rme2a K Q L A T K (peptide)
# chain: TGGKAPRKQLATK
# Experiments:
# Assay in all cases: peptide microarray binding signal (635 nm), min-max normalized on array (fraction of array maximum); higher = stronger binding
# Conditions in all cases: peptide region: H3 11-23
# [1] = target: T1, HaloTag-ATRX ADD domain (163-292)
# T1 chain: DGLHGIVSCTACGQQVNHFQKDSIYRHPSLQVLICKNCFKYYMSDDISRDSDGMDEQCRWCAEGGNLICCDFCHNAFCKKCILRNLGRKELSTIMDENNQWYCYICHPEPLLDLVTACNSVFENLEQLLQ
# Outline: (§1)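 Binding signal is the mean intensity of triplicate spots, min-max scaled within each library. Histone 13-mer peptide–cellulose conjugates were spotted in triplicate on nitrocellulose with a Cy3 tracer and blocked overnight at 4°C. Probing lasted 1 h at 4°C, either with biotin-labelled HaloTag reader fusions (10 nM to 1 μM) and streptavidin-Alexa Fluor 647 or with rabbit histone antibodies (1:10,000 to 1:2,000) and anti-rabbit Alexa 647. An Axon GenePix 4000B read signal at 635 nm and misprints at 532 nm.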
# [2] = target: HaloTag-ING2 PHD (mouse Ing2 200-280)
# Outline: as §1
# [3] = target: anti-H3K4me3 antibody ab8580
# Outline: as §1
# [4] = target: anti-H3K9me3 antibody ab8898
# Outline: as §1
# [5] = peptide modifications: H3K14me1 H3R17cit, binder concentration: 1:2,000 dilution
# [6] = peptide modifications: H3K14me1 H3R17cit, binder concentration: 1:10,000 dilution
# [7] = peptide modifications: H3K14me1 H3R17me2s, binder concentration: 1:2,000 dilution
# [8] = peptide modifications: H3K14me1 H3R17me2s, binder concentration: 1:10,000 dilution
# [9] = peptide modifications: H3K14me1 H3K18me2, binder concentration: 1:2,000 dilution
# [10] = peptide modifications: H3K14me1 H3K18me2, binder concentration: 1:10,000 dilution
# [11] = peptide modifications: H3K14ac H3K18me3, binder concentration: 1:2,000 dilution
# [12] = peptide modifications: H3K14ac H3K18me3, binder concentration: 1:10,000 dilution
# [13] = peptide modifications: H3K14ac H3R17cit, binder concentration: 1:2,000 dilution
# [14] = peptide modifications: H3K14ac H3R17cit, binder concentration: 1:10,000 dilution
# [15] = peptide modifications: H3K14me1, binder concentration: 1:2,000 dilution
# [16] = peptide modifications: H3K14me1, binder concentration: 1:10,000 dilution
# [17] = peptide modifications: H3K14ac H3R17me2s, binder concentration: 1:2,000 dilution
# [18] = peptide modifications: H3K14ac H3R17me2s, binder concentration: 1:10,000 dilution
# [19] = peptide modifications: H3K14ac, binder concentration: 1:2,000 dilution
# [20] = peptide modifications: H3K14ac, binder concentration: 1:10,000 dilution
# [21] = peptide modifications: H3K14ac H3R17me2a, binder concentration: 1:2,000 dilution
# [22] = peptide modifications: H3K14ac H3R17me2a, binder concentration: 1:10,000 dilution
# [23] = peptide modifications: H3K14me1 H3R17me2a, binder concentration: 1:2,000 dilution
# [24] = peptide modifications: H3K14me1 H3R17me2a, binder concentration: 1:10,000 dilution
binder,measurement,setting,value
B1,peptide microarray binding signal,"[1]; peptide modifications: H3K14me1 H3R17cit, binder concentration: 50 nM",0.00351 ± 0.00027
same,peptide microarray binding signal,"[1]; peptide modifications: H3K14me1 H3R17cit, binder concentration: 500 nM",0.0134 ± 0.00059
same,peptide microarray binding signal,"[2]; peptide modifications: H3K14me1 H3R17cit, binder concentration: 10 nM",0.0121 ± 0.0023
same,peptide microarray binding signal,"[2]; peptide modifications: H3K14me1 H3R17cit, binder concentration: 100 nM",0.0268 ± 0.0021
same,peptide microarray binding signal,[3]; [5],0.00151 ± 0.00025
same,peptide microarray binding signal,[3]; [6],0.00223 ± 0.00013
same,peptide microarray binding signal,[4]; [5],0.00267 ± 0.00024
same,peptide microarray binding signal,[4]; [6],0.00271 ± 0.00023
B2,peptide microarray binding signal,"[1]; peptide modifications: H3K14me1 H3R17me2s, binder concentration: 50 nM",0.00793 ± 0.00067
same,peptide microarray binding signal,"[1]; peptide modifications: H3K14me1 H3R17me2s, binder concentration: 500 nM",0.0311 ± 0.0068
same,peptide microarray binding signal,"[2]; peptide modifications: H3K14me1 H3R17me2s, binder concentration: 10 nM",0.0249 ± 0.0026
same,peptide microarray binding signal,"[2]; peptide modifications: H3K14me1 H3R17me2s, binder concentration: 100 nM",0.0474 ± 0.0059
same,peptide microarray binding signal,[3]; [7],0.00508 ± 0.0026
same,peptide microarray binding signal,[3]; [8],0.0135 ± 0.0052
same,peptide microarray binding signal,[4]; [7],0.0103 ± 0.0018
same,peptide microarray binding signal,[4]; [8],0.00709 ± 0.00074
B3,peptide microarray binding signal,"[1]; peptide modifications: H3K14me1 H3K18me2, binder concentration: 50 nM",0.009 ± 0.00035
same,peptide microarray binding signal,"[1]; peptide modifications: H3K14me1 H3K18me2, binder concentration: 500 nM",0.018 ± 0.00081
same,peptide microarray binding signal,"[2]; peptide modifications: H3K14me1 H3K18me2, binder concentration: 10 nM",0.00913 ± 0.00044
same,peptide microarray binding signal,"[2]; peptide modifications: H3K14me1 H3K18me2, binder concentration: 100 nM",0.0241 ± 0.008
same,peptide microarray binding signal,[3]; [9],0.0068 ± 0.0002
same,peptide microarray binding signal,[3]; [10],0.00588 ± 0.00018
same,peptide microarray binding signal,[4]; [9],0.00371 ± 0.00042
same,peptide microarray binding signal,[4]; [10],0.00271 ± 4.1e-05
B4,peptide microarray binding signal,"[1]; peptide modifications: H3K14ac H3K18me3, binder concentration: 50 nM",0.00953 ± 0.0014
same,peptide microarray binding signal,"[1]; peptide modifications: H3K14ac H3K18me3, binder concentration: 500 nM",0.00948 ± 0.00024
same,peptide microarray binding signal,"[2]; peptide modifications: H3K14ac H3K18me3, binder concentration: 10 nM",0.00841 ± 0.00063
same,peptide microarray binding signal,"[2]; peptide modifications: H3K14ac H3K18me3, binder concentration: 100 nM",0.0201 ± 0.0018
same,peptide microarray binding signal,[3]; [11],0.931 ± 0.11
same,peptide microarray binding signal,[3]; [12],0.499 ± 0.075
same,peptide microarray binding signal,[4]; [11],0.0555 ± 0.018
same,peptide microarray binding signal,[4]; [12],0.016 ± 0.00022
B5,peptide microarray binding signal,"[1]; peptide modifications: H3K14ac H3R17cit, binder concentration: 50 nM",0.00671 ± 0.00027
same,peptide microarray binding signal,"[1]; peptide modifications: H3K14ac H3R17cit, binder concentration: 500 nM",0.013 ± 0.00041
same,peptide microarray binding signal,"[2]; peptide modifications: H3K14ac H3R17cit, binder concentration: 10 nM",0.018 ± 0.0015
same,peptide microarray binding signal,"[2]; peptide modifications: H3K14ac H3R17cit, binder concentration: 100 nM",0.0345 ± 0.0076
same,peptide microarray binding signal,[3]; [13],0.00517 ± 0.00085
same,peptide microarray binding signal,[3]; [14],0.00297 ± 0.00013
same,peptide microarray binding signal,[4]; [13],0.00171 ± 5.6e-05
same,peptide microarray binding signal,[4]; [14],0.00127 ± 1.3e-05
B6,peptide microarray binding signal,"[1]; peptide modifications: H3K14me1, binder concentration: 50 nM",0.00646 ± 0.00024
same,peptide microarray binding signal,"[1]; peptide modifications: H3K14me1, binder concentration: 500 nM",0.0181 ± 0.002
same,peptide microarray binding signal,"[2]; peptide modifications: H3K14me1, binder concentration: 10 nM",0.00567 ± 0.00017
same,peptide microarray binding signal,"[2]; peptide modifications: H3K14me1, binder concentration: 100 nM",0.0256 ± 0.0033
same,peptide microarray binding signal,[3]; [15],0.0023 ± 0.00025
same,peptide microarray binding signal,[3]; [16],0.00108
same,peptide microarray binding signal,[4]; [15],0.004 ± 0.00032
same,peptide microarray binding signal,[4]; [16],0.00346 ± 0.00012
B7,peptide microarray binding signal,"[1]; peptide modifications: H3K14ac H3R17me2s, binder concentration: 50 nM",0.00621 ± 0.00011
same,peptide microarray binding signal,"[1]; peptide modifications: H3K14ac H3R17me2s, binder concentration: 500 nM",0.0112 ± 0.00066
same,peptide microarray binding signal,"[2]; peptide modifications: H3K14ac H3R17me2s, binder concentration: 10 nM",0.0167 ± 0.00051
same,peptide microarray binding signal,"[2]; peptide modifications: H3K14ac H3R17me2s, binder concentration: 100 nM",0.02487 ± 0.00023
same,peptide microarray binding signal,[3]; [17],0.00702 ± 0.00068
same,peptide microarray binding signal,[3]; [18],0.00628 ± 0.00011
same,peptide microarray binding signal,[4]; [17],0.00362 ± 0.00034
same,peptide microarray binding signal,[4]; [18],0.00219 ± 3.5e-05
B8,peptide microarray binding signal,"[1]; peptide modifications: H3K14ac, binder concentration: 50 nM",0.0069 ± 0.00019
same,peptide microarray binding signal,"[1]; peptide modifications: H3K14ac, binder concentration: 500 nM",0.032 ± 0.0024
same,peptide microarray binding signal,"[2]; peptide modifications: H3K14ac, binder concentration: 10 nM",0.0291 ± 0.0036
same,peptide microarray binding signal,"[2]; peptide modifications: H3K14ac, binder concentration: 100 nM",0.0427 ± 0.0088
same,peptide microarray binding signal,[3]; [19],0.00429 ± 0.00017
same,peptide microarray binding signal,[3]; [20],0.00314 ± 0.00047
same,peptide microarray binding signal,[4]; [19],0.00606 ± 0.00038
same,peptide microarray binding signal,[4]; [20],0.00392 ± 0.00032
B9,peptide microarray binding signal,"[1]; peptide modifications: H3K14ac H3R17me2a, binder concentration: 50 nM",0.00981 ± 0.001
same,peptide microarray binding signal,"[1]; peptide modifications: H3K14ac H3R17me2a, binder concentration: 500 nM",0.0127 ± 0.00086
same,peptide microarray binding signal,"[2]; peptide modifications: H3K14ac H3R17me2a, binder concentration: 10 nM",0.0112 ± 0.00063
same,peptide microarray binding signal,"[2]; peptide modifications: H3K14ac H3R17me2a, binder concentration: 100 nM",0.0221 ± 0.00099
same,peptide microarray binding signal,[3]; [21],0.00436 ± 0.00064
same,peptide microarray binding signal,[3]; [22],0.00445 ± 0.00022
same,peptide microarray binding signal,[4]; [21],0.00344 ± 0.00027
same,peptide microarray binding signal,[4]; [22],0.002479 ± 2.2e-05
B10,peptide microarray binding signal,"[1]; peptide modifications: H3K14me1 H3R17me2a, binder concentration: 50 nM",0.00643 ± 0.00034
same,peptide microarray binding signal,"[1]; peptide modifications: H3K14me1 H3R17me2a, binder concentration: 500 nM",0.0164 ± 0.0061
same,peptide microarray binding signal,"[2]; peptide modifications: H3K14me1 H3R17me2a, binder concentration: 10 nM",0.00633 ± 0.00014
same,peptide microarray binding signal,"[2]; peptide modifications: H3K14me1 H3R17me2a, binder concentration: 100 nM",0.0122 ± 0.0012
same,peptide microarray binding signal,[3]; [23],0.00328 ± 0.0014
same,peptide microarray binding signal,[3]; [24],0.00896 ± 0.0044
same,peptide microarray binding signal,[4]; [23],0.00393 ± 0.00055
same,peptide microarray binding signal,[4]; [24],0.00398 ± 0.00069
